According to PubChem BioAssay (Tox21):
Records with an inconclusive call do not appear. Calls of active or inactive are those of the source. Unless noted, the call rests on the fitted dose curve; in most records, active means well fitted curve in the direction sought with a large enough effect in the repeat runs; inconclusive means weak or mixed curves; inactive means no such curve, though single readings can be large; an effect the other way counts as inactive or inconclusive.

Legend:
[1] = qHTS assay to identify small molecule antagonists of the glucocorticoid receptor (GR) signaling pathway - cell viability counter screen (AID 720693); further: nearly all actives have a fitted effect of over 55% in size
[2] = qHTS assay for identifying genotoxic compounds that show differential cytotoxicity against isogenic chicken DT40 cell lines with known DNA damage response pathways - wild type cell line (AID 743012); further: nearly all actives have a fitted effect of over 60% in size; further: potency means the concentration at half of the fitted maximal effect
Outline: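 Viability of DNA repair-proficient chicken DT40 cells was assessed by CellTiter-Glo luminescence following 40 h compound exposure at 37 C/5% CO2.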

[3] = qHTS assay for identifying genotoxic compounds that show differential cytotoxicity against isogenic chicken DT40 cell lines with known DNA damage response pathways - Rev3 mutant cell line (AID 743014); further: nearly all actives have a fitted effect of over 55% in size; further: potency means the concentration at half of the fitted maximal effect
[4] = qHTS assay for identifying genotoxic compounds that show differential cytotoxicity against isogenic chicken DT40 cell lines with known DNA damage response pathways - Rad54/Ku70 mutant cell line (AID 743015); further: nearly all actives have a fitted effect of over 60% in size; further: potency means the concentration at half of the fitted maximal effect
[5] = qHTS assay to identify small molecule antagonists of the androgen receptor (AR) signaling pathway - cell viability counter screen (AID 743033; further: nearly all actives have a fitted effect of over 45% in size)
[6] = target: Androgen receptor (Homo sapiens) (UniProt P10275); experiment: qHTS assay to identify small molecule antagonists of the androgen receptor (AR) signaling pathway (AID 743035; active means well fitted inhibition curve with a large enough effect in the signal ratio in the repeat runs, not every such curve was filed as active; the % refers to the signal ratio)
Chain of Androgen receptor (Homo sapiens) (P10275 whole entry, looked up): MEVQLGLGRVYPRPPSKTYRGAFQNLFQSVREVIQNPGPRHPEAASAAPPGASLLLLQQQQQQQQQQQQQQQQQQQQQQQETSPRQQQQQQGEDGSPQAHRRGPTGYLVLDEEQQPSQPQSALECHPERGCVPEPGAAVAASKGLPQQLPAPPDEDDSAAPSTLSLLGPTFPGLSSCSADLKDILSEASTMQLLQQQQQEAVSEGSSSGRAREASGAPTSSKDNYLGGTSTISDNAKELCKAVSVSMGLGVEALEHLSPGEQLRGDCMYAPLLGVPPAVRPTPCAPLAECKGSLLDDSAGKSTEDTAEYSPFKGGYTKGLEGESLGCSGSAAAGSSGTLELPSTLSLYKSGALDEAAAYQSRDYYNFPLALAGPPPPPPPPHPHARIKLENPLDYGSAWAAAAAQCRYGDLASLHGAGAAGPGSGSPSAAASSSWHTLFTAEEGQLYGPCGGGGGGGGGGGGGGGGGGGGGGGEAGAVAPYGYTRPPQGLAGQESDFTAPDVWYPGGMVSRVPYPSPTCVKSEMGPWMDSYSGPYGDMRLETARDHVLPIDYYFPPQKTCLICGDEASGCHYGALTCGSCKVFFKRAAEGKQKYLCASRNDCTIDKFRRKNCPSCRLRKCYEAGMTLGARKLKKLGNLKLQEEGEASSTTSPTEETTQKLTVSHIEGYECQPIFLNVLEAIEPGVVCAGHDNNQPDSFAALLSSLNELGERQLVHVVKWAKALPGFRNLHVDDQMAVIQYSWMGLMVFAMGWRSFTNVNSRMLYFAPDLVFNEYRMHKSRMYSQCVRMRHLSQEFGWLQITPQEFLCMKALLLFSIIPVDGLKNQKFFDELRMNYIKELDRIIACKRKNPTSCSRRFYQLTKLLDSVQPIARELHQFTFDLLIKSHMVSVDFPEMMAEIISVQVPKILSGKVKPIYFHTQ
Outline: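 Reporter HEK293 cells were exposed to compounds and R1881 overnight (16 h, 37C); beta-lactamase activity was then quantified by FRET fluorescence.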

[7] = target: Androgen receptor (Homo sapiens) (UniProt P10275); experiment: qHTS assay to identify small molecule agonists of the androgen receptor (AR) signaling pathway (AID 743036; active means well fitted activation curve with a large enough effect in the signal ratio in the repeat runs, with a control signal flat, not every such curve was filed as active; the % refers to the signal ratio)
Outline: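 Beta-lactamase under UAS control, stably integrated in HEK293 GripTite cells, reports receptor activation. After 16 h compound treatment, cells received FRET substrate for 2 h at room temperature before fluorescence reading.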

[8] = target: Androgen receptor (Homo sapiens) (UniProt P10275); experiment: qHTS assay to identify small molecule agonists of the androgen receptor (AR) signaling pathway using the MDA cell line (AID 743040; further: nearly all actives have a fitted effect of over 20% in size)
Outline: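 Luciferase read-out, ONE-Glo, 30 min RT. Cells: MDA-kb2 AR-luc, MMTV promoter with AR and GR response elements. Compound exposure 16 h, 37C, 0% CO2, after 5 h pre-incubation. qHTS agonist mode.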

[9] = qHTS assay to identify small molecule antagonists of the androgen receptor (AR) signaling pathway using the MDA cell line - cell viability counter screen (AID 743041; further: nearly all actives have a fitted effect of over 45% in size)
Outline: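 Cytotoxicity counter screen: MDA-kb2 AR-luc cells, compound + R1881, 16 h, 37C, 0% CO2; CellTiter-Fluor added at 15.5 h, fluorescence read after 30 min.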

[10] = target: Androgen receptor (Homo sapiens) (UniProt P10275); experiment: qHTS assay to identify small molecule antagonists of the androgen receptor (AR) signaling pathway using the MDA cell line (AID 743042; further: nearly all actives have a fitted effect of over 55% in size)
Outline: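 MDA-kb2 breast carcinoma cells carrying MMTV-luciferase (AR/GR responsive) were co-treated with compounds and the agonist R1881 for 16 h at 37C. Inhibition read as ONE-Glo luminescence; CellTiter-Fluor fluorescence measured in parallel for cytotoxicity.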

Measured: Potency

C=C1C[C@@]23CC[C@H]4[C@@](C)(CCC[C@@]4(C)C(=O)O[C@@H]4O[C@H](CO)[C@@H](O)[C@H](O)[C@H]4O)[C@@H]2CC[C@]1(O[C@@H]1O[C@H](CO)[C@@H](O)[C@H](O[C@@H]2O[C@H](CO)[C@@H](O)[C@H](O)[C@H]2O)[C@H]1O[C@@H]1O[C@H](CO)[C@@H](O)[C@H](O)[C@H]1O)C3
inactive: all assays above

C1COC1
not listed: [8]
inactive: all other assays above

NNC(=O)CP(=O)(c1ccccc1)c1ccccc1
inactive: [1] | [2] | [3] | [4] | [5]

O=C(/C=C/c1ccccc1)OCCc1ccccc1
inactive: all assays above

O=c1[nH]ncc2ccccc12
inactive: [1] | [2] | [3] | [4]

CC(CCC(=O)O)C(=O)O (stereo not given)
inactive: [1] | [2] | [3] | [4] | [5] | [9]

CCC(C)COC(C)=O (stereo not given)
inactive: [1] | [2] | [3] | [4] | [5] | [9]

CC(C)C(O)(c1ccc(OC(F)(F)F)cc1)c1cncnc1 (stereo not given)
active: [2] 48.4 µM | [3] 27.2 µM | [4] 48.4 µM
inactive: [1] | [5] | [9]

Cc1ccc(OC(=O)c2ccccc2O)cc1
inactive: [1] | [2] | [3] | [4] | [5] | [9]

CCCCCCCCCCC(=O)O
inactive: [1] | [2] | [3] | [4] | [5] | [9]

N#CCCN(CCO)CCO
inactive: [1] | [2] | [3] | [4] | [5] | [9]

CCC(OCCCOC)OC(C)=O (stereo not given)
inactive: [1] | [2] | [3] | [4] | [5] | [9]

Nc1ncnc2c1ncn2[C@H]1CC[C@@H](CO)O1
inactive: [1] | [3] | [5] | [9]
active: [2] 26.6 µM | [4] 23.7 µM

O=C(OC(=O)c1ccccc1)c1ccccc1
not listed: [7] | [9]
inactive: all other assays above

CC(C)(c1ccccc1)c1ccccc1
inactive: [1] | [2] | [3] | [4] | [5] | [9]

C=C1CCC2CC1C2(C)C (stereo not given)
inactive: [1] | [2] | [3] | [4] | [5] | [9]

O=C1NC(=O)c2cc([N+](=O)[O-])ccc21
not listed: [7]
inactive: all other assays above

O=C1NCCN1CCO
inactive: [1] | [2] | [3] | [4] | [5] | [9]

CCN(CC)CCNC(=O)COc1ccc(OC)cc1
inactive: [1] | [2] | [3] | [4] | [5] | [9]

CCCCCCC(C)(C)C(=O)O
not listed: [6]
inactive: all other assays above

C=C(C)C(=O)OCCCCCCCCCCCCC
inactive: [1] | [2] | [3] | [4] | [5] | [9]

O=[N+]([O-])c1ccc(Nc2ccc(Nc3ccccc3)c(S(=O)(=O)O)c2)c([N+](=O)[O-])c1
inactive: [1] | [2] | [3] | [4] | [5] | [9]

O=c1c(O)c(-c2ccc(O)cc2)oc2cc(O)cc(O)c12
active: [2] 32.8 µM | [3] 11.6 µM | [4] 36.8 µM
inactive: [1] | [5] | [9]

NCCNCCO
inactive: [1] | [2] | [3] | [4] | [5] | [9]
